Structures are written as SMILES. Results filed as inconclusive are left out. A call without a number means that no potency is given here. Activity calls are given as the source filed them. Calls follow the shape of the dose curve; as a rule, active = well fitted inhibition curve with a large enough effect; inconclusive = small, poorly fitted or top-dose-only effect; inactive = no such curve, though single readings can be large or run the other way.

This assay has as its system Zika virus NS2B-NS3 protease (linked construct). Nature of the assay: Primary screen NINDS Rhodamine qHTS for Zika virus inhibitors (AID 1347160). Also: nearly all actives have a fitted effect of over 55% in size. The conditions noted are these: purified NS2B-NS3 protease, Rhodamine110 substrate fluorescence; series mostly up to 57.1 µM. The procedure, abridged:
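Purified NS2B-NS3 protease with the NS2B hydrophilic domain joined by a flexible linker (25 nM) in 10 mM Tris-HCl pH 8.0, 0.01% Tween 20, preincubated 15 min at RT with compound; Rhodamine110 peptide substrate 1.5 µM; fluorescence change over 15 min; 4-parameter Hill fit.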
On the technique in general: In qHTS, concentration-response curves come from the screen itself.
As to `CN(CCc1ccc(Nc2ncc(-c3cccnc3)s2)cc1)Cc1ccccc1`, the Potency result was “inactive”.
Still for that read-out and setting: the result for `C=C(C(=O)OC)C1C(O)CC2(C)C(=O)CCC(O)(CO)C2C1O` (stereo not given) reads “inactive”; that for `C=C1CC[C@H]2[C@@](C)(CCC(O)[C@@]2(C)CO)[C@@H]1CCC1=CCOC1=O` (stereo not given in full), “inactive”.
On the same count and under the same terms, the result for `CS(=O)(=O)NCC1CCC(Nc2nc3c(s2)CCSc2ccccc2-3)CC1` (stereo not given) reads “inactive”.
For the molecule `C[C@@H]1O[C@@H](O[C@H]2[C@H](O)[C@@H](O)[C@H](OC3CCC4(C)C5CCC(C)(C(CO)OC6OC(CO)C(O)C(O)C6O)CC5=CCC4C3(C)C)O[C@@H]2CO)[C@H](O)[C@H](O)[C@H]1O` (stereo not given in full), the Potency entry was “inactive”.
The same measure, in the same setting: the result for `C=C1[C@H](OC(C)=O)[C@H]2[C@@H](OC(C)=O)[C@](C)(OC(C)=O)C[C@]2(OC(C)=O)C(=O)[C@H](C)/C=C/C(C)(C)C(=O)[C@H](OC(=O)C(C)C)[C@H]1OC(C)=O` reads “inactive”; that for `O=S(=O)(NCC1CC1)c1ccc(Nc2nccc(N3CCCc4cc(O)ccc43)n2)cc1`, “inactive”.
Still for that read-out and setting: as for `CC(=O)O[C@H]1[C@H](O[C@H]2[C@@H]3C=CO[C@@H](O[C@@H]4O[C@H](CO)[C@@H](O)[C@H](O)[C@H]4O)[C@@H]3[C@@]3(CO)O[C@@H]23)O[C@@H](C)[C@H](OC(=O)/C=C/c2ccccc2)[C@H]1OC(=O)/C=C/c1ccccc1`, the entry is “inactive”; as for `O=C1N=C(N2CCOCC2)CN1c1ccc(Cl)cc1`, “inactive”.
Regarding `C[C@@H]1O[C@@H](O[C@@H]2[C@@H](O[C@@H]3O[C@@H](C)[C@H](O[C@@H]4OC[C@H](O)[C@H](O[C@@H]5OC[C@@H](O)[C@H](O)[C@H]5O)[C@H]4O)[C@@H](O[C@@H]4OC[C@](O)(CO)[C@H]4O)[C@H]3O)[C@H](OC(=O)[C@]34CCC(C)(C)C[C@H]3C3=CCC5[C@@]6(C)C[C@H](O)[C@H](O[C@@H]7O[C@H](CO[C@@H]8OC[C@H](O)[C@H](O)[C@H]8O)[C@@H](O)[C@H](O)[C@H]7O)C(C)(C)C6CC[C@@]5(C)[C@]3(C)C[C@H]4O)OC[C@H]2O)[C@H](O)[C@H](O)[C@H]1O` (stereo not given in full), the activity change, negative = inhibition was 1.34% [at 10.7 µM] (inactive).
Regarding `CNC(=O)c1ccccc1Nc1nc(Nc2ccc(N3CCNCC3)cc2)ncc1Cl`, the Potency result is “inactive”.
Turning to `CCC1C(=O)OC23C=C[C@@H]4C(C(=O)O)=CO[C@H](O[C@@H]12)[C@@H]43` (stereo not given in full), the Potency entry was “inactive”.
On to `C/C1=C\C[C@]2(C)C(=O)C(O)=C([C@H](C)CO)[C@H]2C/C=C(\C)[C@@H](O)CC/C(C)=C/CC1`, for which the Potency entry was “inactive”.
In the case of `CC(O)/C=C/C1(O)C(C)C(O[C@@H]2O[C@H](CO)[C@@H](O)[C@H](O)[C@H]2O)C(O)CC1(C)C` (stereo not given in full), the Potency result was “inactive”.
The same measure, in the same setting: the result for `CC[C@H](NC(=O)[C@H](CS(=O)(=O)CC1CC1)N[C@@H](c1ccc(F)cc1)C(F)(F)F)C(=O)C(=O)NC1CC1` reads “inactive”; that for `CC[C@@](C)(Nc1ccnc(-c2c[nH]c3ncccc23)n1)C(=O)NCC(F)(F)F`, “inactive”.
Turning to `CC(=O)O[C@@H](CO[C@@H]1O[C@H](CO)[C@H](O)[C@H](O)[C@H]1O)[C@]1(C)C=C2CC[C@@H]3C(C)(C)[C@@H](O)CC[C@@]3(C)[C@@H]2CC1`, the Potency result was “inactive”.
Same read-out and setting: the result for `CN(C)C/C=C/C(=O)Nc1cccc(C(=O)Nc2ccc(Nc3nccc(-c4cccnc4)n3)cc2)c1` reads “inactive”; that for `CC(C)(C(=O)NCC(F)(F)C(F)(F)F)C(=O)NC1C(=O)Nc2ccccc2-c2ccccc21` (stereo not given), “inactive”.
On the same count and under the same terms, as for `CC1COC2(OC3CC4C5CC(O[C@@H]6O[C@H](C)[C@@H](O[C@@H]7O[C@@H](C)[C@H](O)[C@@H](O)[C@H]7O)[C@H](O)[C@H]6O)C6CC(O)CCC6(C)C5CCC4(C)C3C2C)C(O)C1` (stereo not given in full), the entry is “inactive”; as for `C=C1CCCC2(C)CC3(OC)OC(=O)C(C)=C3CC12` (stereo not given), “inactive”; as for `OC/C=C/c1ccc(O[C@@H]2O[C@H](CO)[C@@H](O)[C@H](O)[C@H]2O)cc1`, “inactive”.
`O=C(O)CC(=O)OC[C@H]1O[C@@H](Oc2ccc3c(c2)OC[C@H]2c4cc5c(cc4O[C@@H]32)OCO5)[C@H](O)[C@@H](O)[C@@H]1O`: the Potency entry was “inactive”.
As to `Cc1cc(C(=O)Nc2cccc(C(=O)Nc3cccc(C(F)(F)F)c3)c2)on1`, the Potency entry is “inactive”.
As to `Cc1ccc(-c2ccc3ncc4c(c3n2)n(C2CCN(C(=O)[C@H](C)O)CC2)c(=O)n4C)cn1`, the Potency result is “inactive”.
For the molecule `CC1CCC2(OC1)OC1CC3C4CCC5C[C@@H](O[C@@H]6O[C@H](CO[C@@H]7OC[C@@H](O)[C@H](O)[C@H]7O)[C@H](O)[C@H](O)[C@H]6O)CC[C@]5(C)C4CC[C@]3(C)C1C2C` (stereo not given in full), the Potency entry was “inactive”.
Still for that read-out and setting: the result for `C[C@@H]1C(=O)O[C@H]2[C@H](O)C34[C@H]5C[C@@H](C(C)(C)C)C36[C@@H](OC(=O)[C@@H]6O)O[C@@]4(C(=O)O5)[C@@]12O` (stereo not given in full) reads “inactive”; that for `COc1c2ccoc2cc2oc(CO[C@@H]3O[C@H](CO)[C@@H](O)[C@H](O)[C@H]3O)cc(=O)c12`, “inactive”.
Same read-out and setting: the result for `CC(=O)O[C@@](C)(C(=O)/C=C/C(C)(C)O)[C@H]1[C@H](O)C[C@@]2(C)[C@@H]3CC=C4[C@@H](C=C(O)C(=O)C4(C)C)[C@]3(C)C(=O)C[C@]12C` reads “inactive”.
As for `C/C=C(\C)C(=O)O[C@@H]1CC2[C@@H](CC=C3C[C@@H](O[C@H]4C[C@H](OC)[C@H](O[C@H]5C[C@H](OC)[C@H](O[C@@H]6O[C@H](C)[C@@H](O[C@H]7C[C@H](OC)[C@H](O[C@@H]8O[C@H](CO)[C@@H](O)[C@H](O)[C@H]8O)[C@@H](C)O7)[C@H](OC)[C@H]6O)[C@@H](C)O5)[C@@H](C)O4)CC[C@@]32C)[C@@]2(O)CC[C@H](C(C)=O)[C@@]12C` (stereo not given in full), the activity change, negative = inhibition was 18.6% [at 10.7 µM] (inactive).
`CC(=O)C12OC(C)(C)OC1CC1C3CCC4=CC(=O)C=CC4(C)C3(F)C(O)CC12C` (stereo not given): the Potency result was “inactive”.
Still for that read-out and setting: as for `C[C@@]12CC[C@@H]3[C@@](CC[C@H]4[C@@]3(C)CCC[C@@]4(C)C(=O)O)(CC1=O)C2`, the entry is “inactive”; as for `C=C1C(=O)O[C@H]2[C@H]1CC/C(C)=C/CC[C@@]1(C)O[C@@H]21`, “inactive”.
On the same count and under the same terms, as for `COc1cc(C2Oc3c(OC)cc(CCCO)cc3C2CO)ccc1O[C@H]1O[C@H](C)[C@@H](O)[C@H](O)[C@@H]1O` (stereo not given in full), the entry is “inactive”.
As for `C[C@@H]1O[C@@H](O[C@H]2[C@H](OC(=O)[C@]34CCC(C)(C)C[C@H]3C3=CCC5[C@@]6(C)CC[C@H](O[C@@H]7O[C@H](C(=O)O)[C@@H](O)[C@H](O)[C@H]7O[C@@H]7O[C@H](CO)[C@H](O)[C@H](O)[C@H]7O)[C@@](C)(C=O)C6CC[C@@]5(C)[C@]3(C)C[C@H]4O)O[C@H](C)[C@H](O[C@@H]3O[C@H](C)[C@H](O)[C@H](O)[C@H]3O)[C@@H]2O)[C@H](O)[C@H](O)[C@H]1O[C@@H]1OC[C@@H](O)[C@H](O[C@@H]2O[C@H](CO)[C@@H](O)[C@H](O)[C@H]2O)[C@H]1O` (stereo not given in full), the outcome was “inactive [at 10.7 µM]”.
For `CC1(C)CC[C@]2(C(=O)O[C@@H]3O[C@H](CO)[C@@H](O)[C@H](O)[C@H]3O)CC[C@]3(C)C(=CCC4[C@@]5(C)CC[C@H](O[C@@H]6O[C@H](C(=O)O)[C@@H](O)[C@H](O)[C@H]6O)[C@@](C)(CO)C5CC[C@]43C)C2C1` (stereo not given in full), the Potency entry is “inactive”.
The same measure, in the same setting: as for `COc1ccc2cc(C(C)C(=O)Oc3ccc(C(N)=S)cc3)ccc2c1` (stereo not given), the entry is “inactive”; as for `COC(=O)CC1CC(c2ccc(O)cc2)=NO1` (stereo not given), “inactive”.
The same measure, in the same setting: the result for `CNC(=O)c1cc(Oc2ccc3nc(N[C@@H]4CCCC[C@H]4O)sc3c2)ccn1` reads “inactive”; that for `CC(=O)/C=C/[C@H]1[C@](C)(O)[C@@H](O)[C@H](OC(C)=O)C2C(C)(C)CCC[C@@]21C` (stereo not given in full), “inactive”.
